Data taken from PubChem BioAssay (NCI).
Compounds without any hit were thinned out: in the full panel of roughly 83,000, 20% have a hit.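 For each line, cells grew in 96-well plates with the test compound present at a single concentration for 48 hours.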 A number with no mark means an inactive call. Activity calls are given as the source filed them. Rule for the calls: active = growth percent below 10; inactive = the rest.

Legend:
Experiment in all cases: NCI-60 one-dose screen, 48 h (100 = growth as untreated, 0 = no growth, -100 = all killed)
Settings in all cases: 10 µM unless noted
[1] = tested on: NCI-H23 lung
[2] = tested on: NCI-H226 lung
[3] = tested on: NCI-H322M lung
[4] = tested on: HOP-62 NSCLC
[5] = tested on: NCI-H460 lung
[6] = tested on: HOP-92 NSCLC
[7] = tested on: NCI-H522 lung
[8] = tested on: A549/ATCC NSCLC
[9] = tested on: 786-0 renal
[10] = tested on: COLO 205 colon

SMILES: CC[C@H](Nc1ncnc2nc[nH]c12)c1nc2cccc(CC(=O)c3ccc(C(=O)NO)cc3)c2c(=O)n1-c1ccccc1
- growth [1]: 94.1%
- growth [2]: 84.9%
- growth [3]: 90.4%
- growth [4]: 83.2%
- growth [5]: 89.9%
- growth [6]: 72.6%
- growth [7]: 51.4%
- growth [8]: 88.4%
- growth [9]: 98.9%
- growth [10]: 95.4%

SMILES: NC(=N\N=C\c1ccccc1O)/C(N)=N/N=C/c1ccccc1O
- growth [1]: 90.9%
- growth [2]: 96%
- growth [3]: 80.5%
- growth [4]: 84.5%
- growth [5]: 70.1%
- growth [6]: 76.2%
- growth [7]: 63.5%
- growth [8]: 73.6%
- growth [9]: 85.2%
- growth [10]: 97.1%

SMILES: CCCCCCN1C(=O)CN=C1Nc1ccc2cc3ccc(NC4=NCC(=O)N4CCCCCC)cc3nc2c1
- growth [1]: 64.8%
- growth [2]: 81.7%
- growth [3]: 79.7%
- growth [4]: 82.4%
- growth [5]: 57.5%
- growth [6]: 82.9%
- growth [7]: -9.83% (active)
- growth [8]: 74.5%
- growth [9]: 36.1%
- growth [10]: 40.3%

SMILES: CN1CC=C(c2cc(NC(=O)Nc3ccc(Oc4ccnc(NC(=O)C5CC5)c4)c(F)c3)cc(C(F)(F)F)c2)CC1
- growth [1]: -14.8% (active)
- growth [2]: 4.49% (active)
- growth [3]: 7.64% (active)
- growth [4]: -13.2% (active)
- growth [5]: -5.88% (active)
- growth [6]: -17% (active)
- growth [7]: -49.8% (active)
- growth [8]: -6.76% (active)
- growth [9]: -6.75% (active)
- growth [10]: -26.2% (active)

SMILES: CCc1c(C(=O)N[C@@H](C(=O)OCc2ccccc2)C(C)O)[nH]c2ccc(Cl)cc12 (stereo not given in full)
- growth [1]: 80.1%
- growth [2]: 21.7%
- growth [3]: 75%
- growth [4]: 65.8%
- growth [5]: 13.8%
- growth [6]: 74.5%
- growth [7]: 77.1%
- growth [8]: 69.6%
- growth [9]: 11.1%
- growth [10]: 48.7%

SMILES: COC(=O)c1cncc(C(=O)Nc2ccc(-n3cnc4ccccc43)cc2)c1
- growth [1]: 102%
- growth [2]: 89.6%
- growth [3]: 95.6%
- growth [4]: 94.8%
- growth [5]: 96.9%
- growth [6]: 86.7%
- growth [7]: 84%
- growth [8]: 94.4%
- growth [9]: 105%
- growth [10]: 106%

SMILES: COc1cc(F)c(-c2nc3c(C)cccc3n2Cc2c(F)cccc2F)c(F)c1
- growth [1]: 79.8%
- growth [2]: 88.7%
- growth [3]: 87.5%
- growth [4]: 83.3%
- growth [5]: 77.8%
- growth [6]: 81.3%
- growth [7]: 73.4%
- growth [8]: 69.1%
- growth [9]: 85.7%
- growth [10]: 98%

SMILES: Nc1ccc(C(=O)Nc2cccc(C(=O)Nc3ccc4c(O)c(N=Nc5ccc(N=Nc6ccc(S(=O)(=O)O)cc6)cc5)c(S(=O)(=O)O)cc4c3)c2)cc1
- growth [1]: 96.8%
- growth [2]: 111%
- growth [3]: 101%
- growth [4]: 98.5%
- growth [5]: 105%
- growth [6]: 108%
- growth [7]: 92.3%
- growth [8]: 102%
- growth [9]: 103%
- growth [10]: 114%

SMILES: COCCc1n(Cc2ccc3ccccc3c2)c2ccccc2[n+]1Cc1ccc2ccccc2c1
- growth [1]: -24.3% (active)
- growth [2]: -7.12% (active)
- growth [3]: 5.25% (active)
- growth [4]: -19.1% (active)
- growth [5]: -65.3% (active)
- growth [6]: -53.1% (active)
- growth [7]: -54.4% (active)
- growth [8]: 4.72% (active)
- growth [9]: -94.3% (active)
- growth [10]: -71% (active)

SMILES: COc1ccc(NC(=O)c2sc3nc(C)c(C(C)=O)cc3c2N)cc1
- growth [1]: 98.1%
- growth [2]: 95.9%
- growth [3]: 95.5%
- growth [4]: 99.1%
- growth [5]: 96%
- growth [6]: 94.6%
- growth [7]: 75.2%
- growth [8]: 84%
- growth [9]: 91.4%
- growth [10]: 103%

SMILES: COc1cc(C(=O)N2CCN(c3ccccc3OC)CC2)c(NC(=O)c2cnccn2)cc1OCc1ccccc1
- growth [1]: 77.9%
- growth [2]: 88.3%
- growth [3]: 69.4%
- growth [4]: 84.9%
- growth [5]: 121%
- growth [6]: 10.7%
- growth [7]: 73.7%
- growth [8]: 91.8%
- growth [9]: 87.3%
- growth [10]: 99.4%

SMILES: O=C(C[n+]1cccc2cc(Cl)ccc21)c1ccc2c(c1)CCCC2
- growth [1]: 8.05% (active)
- growth [2]: 39%
- growth [3]: 61.6%
- growth [4]: 36.2%
- growth [5]: 19.8%
- growth [6]: 4.68% (active)
- growth [7]: -3.94% (active)
- growth [8]: 34.5%
- growth [9]: 80.4%
- growth [10]: 2.8% (active)

SMILES: COc1cc(C2=NN(c3ccccc3)C(c3cccc(Nc4ccnc5cc(C(F)(F)F)ccc45)c3)C2)cc(OC)c1OC (stereo not given)
- growth [1]: 79.1%
- growth [2]: 83.6%
- growth [3]: 85.6%
- growth [4]: 88.8%
- growth [5]: 96.2%
- growth [6]: 73.4%
- growth [7]: 76.4%
- growth [8]: 86.5%
- growth [9]: 101%
- growth [10]: 86.7%

SMILES: CC(=O)Oc1ccc(O)cc1
- growth [1]: 95.2%
- growth [2]: 106%
- growth [3]: 97.2%
- growth [4]: 113%
- growth [5]: 108%
- growth [6]: 98.3%
- growth [7]: 33.3%
- growth [8]: 91.6%
- growth [9]: 110%
- growth [10]: 120%

SMILES: COC(=O)c1cc2c3c(cc(O)c2[nH]1)N(C(=O)C1Cc2cc(OC)c(OC)c(OC)c2N1)CC3CCl (stereo not given)
- growth [1]: -48.7% (active)
- growth [2]: -35.1% (active)
- growth [3]: -16.2% (active)
- growth [4]: -54.7% (active)
- growth [5]: -17.9% (active)
- growth [6]: -35.9% (active)
- growth [7]: -60.6% (active)
- growth [8]: -21% (active)
- growth [9]: -47.6% (active)
- growth [10]: -70.4% (active)

SMILES: CCCCN(CCCC)CC(CN(CC)CC)OC(=O)Nc1ccccc1 (stereo not given)
- growth [1]: 72.2%
- growth [2]: 103%
- growth [3]: 85%
- growth [4]: 75.4%
- growth [5]: 105%
- growth [6]: 75%
- growth [7]: 74.7%
- growth [8]: 92.9%
- growth [9]: 83%
- growth [10]: 79.6%

SMILES: CC(=O)c1c(OCC#N)ccc2c(C)cc(=O)oc12
- growth [1]: 109%
- growth [2]: 112%
- growth [3]: 113%
- growth [4]: 94.7%
- growth [5]: 103%
- growth [6]: 108%
- growth [7]: 77.3%
- growth [8]: 99.9%
- growth [9]: 106%
- growth [10]: 104%

SMILES: Cc1cc(C)cc(Nc2nccc(-c3c(-c4ccc(F)cc4)ncn3C3CCNCC3)n2)c1
- growth [1]: 43.1%
- growth [2]: 32.3%
- growth [3]: 32.2%
- growth [4]: 25.4%
- growth [5]: -5.36% (active)
- growth [6]: 26.7%
- growth [7]: -36.2% (active)
- growth [8]: 6.65% (active)
- growth [9]: 11.8%
- growth [10]: -66% (active)

SMILES: O=C1C(=O)c2c(nc3ccc(C(F)(F)F)cn23)-c2ccccc21
- growth [1]: -30.8% (active)
- growth [2]: -96.6% (active)
- growth [3]: -94.8% (active)
- growth [4]: -97.5% (active)
- growth [5]: -64.8% (active)
- growth [6]: -77.9% (active)
- growth [7]: -72.4% (active)
- growth [8]: -51.4% (active)
- growth [9]: -80.8% (active)
- growth [10]: -78.9% (active)

SMILES: CCOc1ccccc1C(=O)/C=C/c1cc2ccccc2[nH]c1=O
- growth [1]: -55.2% (active)
- growth [2]: 8.19% (active)
- growth [3]: -2.24% (active)
- growth [4]: -33.5% (active)
- growth [5]: -4.96% (active)
- growth [6]: 0.541% (active)
- growth [7]: -38.6% (active)
- growth [8]: 16.8%
- growth [9]: -21.7% (active)
- growth [10]: -50.8% (active)

SMILES: CN1CCN(C(=O)[C@@]2(C)CC[C@]3(C)CC[C@]4(C)C(=CC[C@@H]5[C@@]6(C)CC[C@H](OC(=O)c7cccnc7)C(C)(C)[C@@H]6CC[C@]54C)[C@@H]3C2)CC1
- growth [1]: 75.3%
- growth [2]: 95.2%
- growth [3]: 94.9%
- growth [4]: 83.7%
- growth [5]: 11.7%
- growth [6]: 79.2%
- growth [7]: 98.6%
- growth [8]: 69.8%
- growth [9]: 13%
- growth [10]: 68.3%

SMILES: O=C(NC[C@H](O)CN1CCc2ccccc2C1)c1cc(NC2COC2)ncn1
- growth [1]: 99.7%
- growth [2]: 108%
- growth [3]: 93.6%
- growth [4]: 92.8%
- growth [5]: 97.8%
- growth [6]: 112%
- growth [7]: 92%
- growth [8]: 93.4%
- growth [9]: 92%
- growth [10]: 92.4%

SMILES: C=C1C(=O)O[C@H]2[C@H]1CC/C(COC(=O)Nc1nc3ccccc3[nH]1)=C\CC[C@@]1(C)O[C@@H]21
- growth [1]: 70.9%
- growth [2]: 79.8%
- growth [3]: 105%
- growth [4]: 89.9%
- growth [5]: 91.4%
- growth [6]: 50.4%
- growth [7]: -27.2% (active)
- growth [8]: 95.5%
- growth [9]: 80%
- growth [10]: 17.3%

SMILES: COc1ccc(NC(=O)Nc2ccc(Nc3nc(C)cc(Nc4ccc(C)cc4)n3)cc2)cc1
- growth [1]: -57.2% (active)
- growth [2]: -71.4% (active)
- growth [3]: -74.7% (active)
- growth [4]: -94.1% (active)
- growth [5]: -74.2% (active)
- growth [6]: -54.1% (active)
- growth [7]: -74.8% (active)
- growth [8]: -83% (active)
- growth [9]: -93.8% (active)
- growth [10]: -78.7% (active)

SMILES: COc1cccc(NC(=O)Nc2ccc(Oc3ncnc4[nH]c(C)c(C)c34)cc2)c1
- growth [1]: 70.7%
- growth [2]: 105%
- growth [3]: 105%
- growth [4]: 97.5%
- growth [5]: 61.3%
- growth [6]: 110%
- growth [7]: 57.8%
- growth [8]: 79.7%
- growth [9]: 109%
- growth [10]: 102%

SMILES: COc1ccc(OCC(=O)OC(C)C)cc1
- growth [1]: 90.6%
- growth [2]: 95.3%
- growth [3]: 94%
- growth [4]: 101%
- growth [5]: 105%
- growth [6]: 104%
- growth [7]: 97.9%
- growth [8]: 102%
- growth [9]: 104%
- growth [10]: 104%

SMILES: O=C(Nc1cc(Nc2ncccc2-c2ncnc3nc[nH]c23)ccc1F)c1cc(C(F)(F)F)cc(C(F)(F)F)c1
- growth [1]: -3.98% (active)
- growth [2]: 16.8%
- growth [3]: 46.7%
- growth [4]: -14.4% (active)
- growth [5]: -30.4% (active)
- growth [6]: -31.3% (active)
- growth [7]: 11.7%
- growth [8]: 0.774% (active)
- growth [9]: -3.09% (active)
- growth [10]: -60.2% (active)
